For some of these results: Potency and affinity values are given separately.

The values below come from ChEMBL document CHEMBL3988442, “University of Dundee, Small-Polar-MMV Screening Library” (2021).

What all share (set-up): scale not given: direction of the effect not stated beside the values
Experiment [1] has as its target Protein translocase subunit SecA (Escherichia coli (strain K12)) (UniProt P10408). The experiment can be described thus: Assay to Identify E. coli SecA ATPase Inhibitors. The experiment is classed as functional. As to conditions: 30 µM.
The target of experiment [2] is T1, Ubiquitin-activating enzyme e1, putative (Leishmania donovani (strain BPK282A1)) (UniProt E9BSI1).
T1 sequence (whole entry): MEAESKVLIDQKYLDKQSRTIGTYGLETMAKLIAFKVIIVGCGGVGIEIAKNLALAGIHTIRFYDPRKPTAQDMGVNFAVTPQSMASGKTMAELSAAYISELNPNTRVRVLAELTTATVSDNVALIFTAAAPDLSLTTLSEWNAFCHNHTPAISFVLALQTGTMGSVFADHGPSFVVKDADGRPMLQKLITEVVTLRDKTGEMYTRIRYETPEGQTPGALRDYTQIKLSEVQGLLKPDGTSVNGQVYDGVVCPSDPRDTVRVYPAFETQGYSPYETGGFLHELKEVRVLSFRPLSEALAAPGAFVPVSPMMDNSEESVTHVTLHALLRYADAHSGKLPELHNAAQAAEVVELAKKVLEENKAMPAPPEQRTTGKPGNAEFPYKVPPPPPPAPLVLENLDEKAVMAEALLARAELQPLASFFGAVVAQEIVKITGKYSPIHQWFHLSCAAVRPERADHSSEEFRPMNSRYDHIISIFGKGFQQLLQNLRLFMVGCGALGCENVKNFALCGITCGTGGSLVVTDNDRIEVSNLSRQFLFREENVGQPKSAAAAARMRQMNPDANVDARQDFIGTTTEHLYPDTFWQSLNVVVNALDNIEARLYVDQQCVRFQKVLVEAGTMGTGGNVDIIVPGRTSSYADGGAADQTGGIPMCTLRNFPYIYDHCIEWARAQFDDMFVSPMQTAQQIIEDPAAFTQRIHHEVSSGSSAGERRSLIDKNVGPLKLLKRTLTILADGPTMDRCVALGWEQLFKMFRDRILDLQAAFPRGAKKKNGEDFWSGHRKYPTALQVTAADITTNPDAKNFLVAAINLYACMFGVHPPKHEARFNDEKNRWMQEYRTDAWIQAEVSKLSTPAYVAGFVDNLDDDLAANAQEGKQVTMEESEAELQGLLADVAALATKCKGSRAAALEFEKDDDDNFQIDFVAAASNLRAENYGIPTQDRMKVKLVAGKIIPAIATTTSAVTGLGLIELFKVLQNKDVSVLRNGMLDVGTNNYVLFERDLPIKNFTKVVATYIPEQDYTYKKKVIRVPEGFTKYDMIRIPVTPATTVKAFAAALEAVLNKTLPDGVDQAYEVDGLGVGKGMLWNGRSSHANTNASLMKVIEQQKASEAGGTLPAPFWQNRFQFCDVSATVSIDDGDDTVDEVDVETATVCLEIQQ
The experiment can be described thus: Leishmania donovani Ubiquitin Activating Enzyme (LdE1). Format: functional. The settings on record: 30 µM.

Experiment [3] has as its target Sialic acid-binding Ig-like lectin 9 (Homo sapiens) (UniProt Q9Y336). In words: Hs-Siglec9 ALPHAscreen SOP 20170721. As to conditions: 10 µM. For orientation: In Alpha technology, singlet oxygen from a donor bead excites a nearby acceptor bead.
For another experiment, the system named is Trypanosoma cruzi. The experiment can be described thus: Trypanosoma cruzi phosphomannomutase and mannose-1-phosphate guanylyltransferase assay. The settings on record: 10 µM. Format: functional.
Experiment [4] addresses T2, Arginase-2, mitochondrial (Homo sapiens) (UniProt P78540).
T2 sequence (whole entry): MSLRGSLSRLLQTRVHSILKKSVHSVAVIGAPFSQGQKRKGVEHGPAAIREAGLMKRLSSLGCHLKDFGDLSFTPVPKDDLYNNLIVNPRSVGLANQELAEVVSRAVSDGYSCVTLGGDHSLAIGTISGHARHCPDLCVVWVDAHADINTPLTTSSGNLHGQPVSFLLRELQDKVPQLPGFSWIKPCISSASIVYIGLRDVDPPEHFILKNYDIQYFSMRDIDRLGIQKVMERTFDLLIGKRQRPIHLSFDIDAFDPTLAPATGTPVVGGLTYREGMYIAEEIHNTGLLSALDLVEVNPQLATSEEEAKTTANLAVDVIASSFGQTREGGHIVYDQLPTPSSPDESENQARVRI
In words: in vitro enzyme assay to detect the production of urea directly proportional to the activity of Arginase II. Also: in the data most compounds retested in dose-response had high values. The experiment is classed as functional. As to conditions: 33.3 µM.

Experiment [5] concerns the target T3, Proteasome subunit beta (Trypanosoma cruzi) (UniProt O96673).
T3 sequence (whole entry): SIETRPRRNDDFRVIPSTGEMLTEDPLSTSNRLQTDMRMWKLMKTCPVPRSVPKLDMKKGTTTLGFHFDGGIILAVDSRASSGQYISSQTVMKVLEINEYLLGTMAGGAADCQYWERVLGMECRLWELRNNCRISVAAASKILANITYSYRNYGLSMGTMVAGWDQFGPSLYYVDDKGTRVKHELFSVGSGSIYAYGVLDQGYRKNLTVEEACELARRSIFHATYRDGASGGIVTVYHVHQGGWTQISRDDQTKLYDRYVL
In words: Trypanosoma cruzi proteasome chymotrypsin-like activity (TcProtChymo) assay. Also: in the data most compounds retested in dose-response had high values. As to conditions: 9.37 µM. Format: functional.

The species entered for a further experiment is Homo sapiens. The experiment can be described thus: To identify inhibition of the IFN signalling (Jak-Stat) pathway via expression of an eGFP reporter gene under the control of an IFN-stimulated response element (ISRE) containing MxA promoter. The settings on record: 30 µM. Format: functional. A general note: A reporter such as luciferase makes a cellular process visible.

Experiment [6] has as its target T4, Tyrosyl-tRNA synthetase, putative (Trypanosoma cruzi (strain CL Brener)) (UniProt Q4DSP6).
T4 sequence (whole entry): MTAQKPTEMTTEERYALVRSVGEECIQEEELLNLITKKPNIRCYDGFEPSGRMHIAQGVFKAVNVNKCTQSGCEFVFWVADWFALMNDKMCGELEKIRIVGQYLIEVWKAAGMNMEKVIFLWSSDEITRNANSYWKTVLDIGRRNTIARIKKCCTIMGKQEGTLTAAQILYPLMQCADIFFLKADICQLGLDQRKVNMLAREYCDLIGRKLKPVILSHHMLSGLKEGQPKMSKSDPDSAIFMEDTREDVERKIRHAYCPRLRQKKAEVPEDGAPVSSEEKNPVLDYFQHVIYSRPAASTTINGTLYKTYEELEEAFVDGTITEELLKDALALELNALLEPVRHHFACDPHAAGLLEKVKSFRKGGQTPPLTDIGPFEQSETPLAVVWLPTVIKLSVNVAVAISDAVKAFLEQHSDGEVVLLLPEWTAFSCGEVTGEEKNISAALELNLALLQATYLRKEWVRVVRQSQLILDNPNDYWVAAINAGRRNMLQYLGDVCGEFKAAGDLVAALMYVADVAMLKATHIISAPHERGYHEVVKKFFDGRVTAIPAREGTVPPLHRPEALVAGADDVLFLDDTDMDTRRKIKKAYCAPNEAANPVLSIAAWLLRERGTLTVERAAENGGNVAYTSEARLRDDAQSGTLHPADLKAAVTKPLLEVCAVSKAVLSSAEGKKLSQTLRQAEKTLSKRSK
In words: Trypanosoma cruzi tyrosyl tRNA synthetase (TcYRS) _High Tyrosine SOP. Also: in the data most compounds retested in dose-response had high values. Format: functional. As to conditions: 30 µM.

The target in experiment [7] is T4, Tyrosyl-tRNA synthetase, putative (Trypanosoma cruzi (strain CL Brener)). The experiment can be described thus: Trypanosoma cruzi tyrosyl tRNA synthetase (TcYRS) SOP. Format: functional. As to conditions: 30 µM.
Experiment [8] has as its target Chromo domain-containing protein 1 (Saccharomyces cerevisiae (strain ATCC 204508 / S288c) (Baker's yeast)) (UniProt P32657). In words: ScCHD-1 Enzyme Inhibition Assay. Also: in the data most compounds retested in dose-response had high values. Format: functional. As to conditions: 30 µM.

Sequence of Protein translocase subunit SecA (Escherichia coli (strain K12)) (P10408 whole entry): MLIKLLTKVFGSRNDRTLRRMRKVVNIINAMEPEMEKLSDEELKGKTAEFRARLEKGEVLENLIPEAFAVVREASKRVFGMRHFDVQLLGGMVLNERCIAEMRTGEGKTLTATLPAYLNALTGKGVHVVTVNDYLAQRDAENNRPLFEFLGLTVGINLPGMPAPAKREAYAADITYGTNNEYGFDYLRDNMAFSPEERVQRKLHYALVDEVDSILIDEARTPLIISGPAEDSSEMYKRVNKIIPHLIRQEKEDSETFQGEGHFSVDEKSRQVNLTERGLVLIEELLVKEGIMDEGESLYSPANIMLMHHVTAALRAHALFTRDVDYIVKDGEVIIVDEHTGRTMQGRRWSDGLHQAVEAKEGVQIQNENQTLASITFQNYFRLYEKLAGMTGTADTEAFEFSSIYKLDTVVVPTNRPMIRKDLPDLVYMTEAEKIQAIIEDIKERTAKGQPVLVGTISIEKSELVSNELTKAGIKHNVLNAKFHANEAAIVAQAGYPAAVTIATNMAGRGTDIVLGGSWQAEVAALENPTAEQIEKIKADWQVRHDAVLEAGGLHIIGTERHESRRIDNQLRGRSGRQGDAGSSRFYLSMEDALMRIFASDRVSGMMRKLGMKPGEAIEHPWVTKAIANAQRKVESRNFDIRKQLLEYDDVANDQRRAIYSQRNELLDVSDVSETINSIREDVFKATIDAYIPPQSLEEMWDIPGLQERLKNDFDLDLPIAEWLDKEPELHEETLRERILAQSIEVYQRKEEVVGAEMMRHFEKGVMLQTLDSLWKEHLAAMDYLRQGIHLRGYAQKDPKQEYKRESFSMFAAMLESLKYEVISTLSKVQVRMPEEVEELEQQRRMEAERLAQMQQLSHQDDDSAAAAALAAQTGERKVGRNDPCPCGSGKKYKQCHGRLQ
Sequence of Chromo domain-containing protein 1 (Saccharomyces cerevisiae (strain ATCC 204508 / S288c) (Baker's yeast)) (P32657 whole entry, the tested form may be a part): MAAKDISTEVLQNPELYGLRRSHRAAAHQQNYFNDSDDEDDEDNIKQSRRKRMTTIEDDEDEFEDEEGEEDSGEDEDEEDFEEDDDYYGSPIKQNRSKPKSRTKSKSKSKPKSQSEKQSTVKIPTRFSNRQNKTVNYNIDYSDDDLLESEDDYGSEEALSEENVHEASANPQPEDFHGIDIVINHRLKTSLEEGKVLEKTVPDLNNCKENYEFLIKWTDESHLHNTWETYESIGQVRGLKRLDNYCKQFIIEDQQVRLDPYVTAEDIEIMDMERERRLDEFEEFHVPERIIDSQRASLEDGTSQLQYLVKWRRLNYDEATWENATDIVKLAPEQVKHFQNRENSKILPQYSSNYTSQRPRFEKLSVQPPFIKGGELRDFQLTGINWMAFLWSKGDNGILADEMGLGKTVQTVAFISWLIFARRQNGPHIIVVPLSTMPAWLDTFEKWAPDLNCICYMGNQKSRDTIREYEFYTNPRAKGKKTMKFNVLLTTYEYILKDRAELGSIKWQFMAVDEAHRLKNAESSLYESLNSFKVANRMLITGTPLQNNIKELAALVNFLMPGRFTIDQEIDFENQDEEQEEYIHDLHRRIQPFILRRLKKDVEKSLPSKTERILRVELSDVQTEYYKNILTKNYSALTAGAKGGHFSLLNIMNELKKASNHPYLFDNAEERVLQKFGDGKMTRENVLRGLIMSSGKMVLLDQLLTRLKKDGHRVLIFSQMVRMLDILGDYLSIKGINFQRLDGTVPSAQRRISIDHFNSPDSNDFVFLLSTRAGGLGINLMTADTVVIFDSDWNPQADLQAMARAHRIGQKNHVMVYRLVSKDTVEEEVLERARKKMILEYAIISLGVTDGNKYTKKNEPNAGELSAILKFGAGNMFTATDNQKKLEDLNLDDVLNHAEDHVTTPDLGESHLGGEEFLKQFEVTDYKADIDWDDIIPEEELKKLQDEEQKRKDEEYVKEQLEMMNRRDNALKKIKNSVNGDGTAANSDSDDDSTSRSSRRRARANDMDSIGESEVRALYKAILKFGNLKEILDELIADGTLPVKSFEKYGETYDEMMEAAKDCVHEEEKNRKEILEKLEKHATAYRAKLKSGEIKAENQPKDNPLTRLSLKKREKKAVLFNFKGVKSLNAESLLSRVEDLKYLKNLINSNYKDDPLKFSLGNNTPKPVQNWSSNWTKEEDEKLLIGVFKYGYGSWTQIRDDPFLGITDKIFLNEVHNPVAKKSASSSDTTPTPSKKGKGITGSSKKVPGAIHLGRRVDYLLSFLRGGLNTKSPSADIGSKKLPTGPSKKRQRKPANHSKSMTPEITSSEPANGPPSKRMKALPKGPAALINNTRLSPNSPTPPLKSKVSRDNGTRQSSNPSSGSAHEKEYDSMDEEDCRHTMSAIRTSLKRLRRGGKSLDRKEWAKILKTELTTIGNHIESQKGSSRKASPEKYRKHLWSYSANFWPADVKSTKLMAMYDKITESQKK
Sequence of Sialic acid-binding Ig-like lectin 9 (Homo sapiens) (Q9Y336 whole entry): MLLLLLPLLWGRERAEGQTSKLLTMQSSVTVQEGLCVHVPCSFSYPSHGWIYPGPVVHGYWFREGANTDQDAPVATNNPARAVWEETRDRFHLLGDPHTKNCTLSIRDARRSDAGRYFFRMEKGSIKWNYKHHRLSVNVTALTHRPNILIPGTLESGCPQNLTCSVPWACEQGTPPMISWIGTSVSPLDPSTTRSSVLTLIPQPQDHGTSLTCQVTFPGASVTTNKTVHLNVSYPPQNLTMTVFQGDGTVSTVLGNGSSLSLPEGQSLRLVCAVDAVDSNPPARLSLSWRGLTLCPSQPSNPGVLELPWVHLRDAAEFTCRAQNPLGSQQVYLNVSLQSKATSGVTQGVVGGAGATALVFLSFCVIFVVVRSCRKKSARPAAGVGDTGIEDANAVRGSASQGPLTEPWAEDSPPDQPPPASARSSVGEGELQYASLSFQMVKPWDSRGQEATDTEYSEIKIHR

As to `CCCc1noc(CN2CCCC2c2c(C)nn(C)c2OC)n1` (stereo not given), the Percent Effect was -8.89% in experiment [1]; -2.67% in experiment [2]; -1.2% in experiment [3]; -1.61% with Trypanosoma cruzi; 3.1% in experiment [4]; 2.29% in [5]. In addition, the Percent Effect is 9.23% in the experiment listed under Homo sapiens, -2.63% in experiment [6], -2.56% in experiment [7] and -6.05% in experiment [8].
Turning to `CC(C)NC(=O)[C@@H](NC(=O)N1CCN(c2ccc(Cl)cc2)CC1)C(C)C`, the Percent Effect in [1] is -9.49%; in experiment [2] it was -5.41%; in experiment [3], -0.377%; with Trypanosoma cruzi, -3.78%; in [4], -3.85%; in experiment [5] it was 12.2%. Moreover, the Percent Effect in the experiment filed under Homo sapiens is 31.6%; in experiment [6], 0.532%; in experiment [7] it was -4.88%; in experiment [8], -2.5%.
Take `Cc1cccc(C(=O)N2CCCCC2c2ccc(CN(C)C)cc2)n1` (stereo not given): the Percent Effect was -1.58% in experiment [1]; 18.9% in experiment [2]; 3.59% in [3]; 5.92% in the experiment on Trypanosoma cruzi; 27.6% in [4]; 21.2% in experiment [5]. Moreover, the Percent Effect in the experiment filed under Homo sapiens was 5.13%; in [6], 9.04%; in experiment [7], 14.6%; in [8], -6.07%.
Regarding `CCN(C(=O)c1ccc(-n2ncc(C#N)c2N)cc1)C1CCCC1`, the Percent Effect in experiment [1] is -1.54%; in experiment [2], 15.6%; in experiment [3], 1.83%; in the experiment on Trypanosoma cruzi, -0.187%; in experiment [4], -5.12%; in [5] it was 6.67%. Moreover, the Percent Effect in the experiment listed under Homo sapiens is 3.59%; in experiment [6], -14.7%; in experiment [7], 16.5%; in experiment [8], -7.19%.
As to `CN1CCN(c2ncnc3c2c(C(=O)NC2CC2)c2ccccn23)CC1`, the Percent Effect was -0.824% in experiment [1]; -6.49% in experiment [2]; 1.78% in experiment [3]; -5.16% with Trypanosoma cruzi; 3.24% in experiment [4]; -2.56% in experiment [5]. Also, the Percent Effect was 0.0174% in the experiment filed under Homo sapiens, -1.58% in [6], 0% in experiment [7] and -13.6% in experiment [8].
Consider `Cc1cccnc1C(=O)N1CCCCC1c1[nH]ncc1S(C)(=O)=O` (stereo not given), for which the Percent Effect is -3.04% in experiment [1]; 6.67% in [2]; 0.367% in experiment [3]; -1.97% in the experiment with Trypanosoma cruzi; 6.64% in experiment [4]; 4.76% in [5]. For the same molecule, the Percent Effect was 0.716% in the experiment listed under Homo sapiens, 7.41% in experiment [6], 7.5% in experiment [7] and -19.6% in [8].
For `CN(C)CC(=O)N1CCC2(CCN(Cc3ccccn3)C2=O)C1` (stereo not given), the Percent Effect in experiment [1] was -3.33%; in experiment [2], -1.3%; in experiment [3], -3.23%; in the experiment on Trypanosoma cruzi, -2.63%; in experiment [4], -4.45%; in experiment [5] it was 12.6%. Besides, the Percent Effect was -1.64% in the experiment filed under Homo sapiens, 1.58% in experiment [6], 7.69% in experiment [7] and -2.1% in experiment [8].
